Laboratory results reported in PubChem BioAssay (Tox21).
Inconclusive results are not listed. The source made the active and inactive calls. Unless noted, the call rests on the fitted dose curve; in most records, active means well fitted curve in the direction sought with a large enough effect in the repeat runs; inconclusive means weak or mixed curves; inactive means no such curve, though single readings can be large; an effect the other way counts as inactive or inconclusive.

Legend:
[1] = qHTS assay to identify small molecule antagonists of the sonic hedgehog signaling (Shh) pathway (AID 1259369; calls by dose curve; further: nearly all actives have a fitted effect of over 45% in size)
How it was run: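 3T3Gli1-Luc, conditioned-medium-stimulated, 24hr cpd, 37C/5% CO2; Gli1-driven firefly Luc luminescence after 30min RT with luciferase reagent. Cells plated 4hr before cpd.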

[2] = qHTS assay to identify small molecule agonists of the androgen receptor (AR) signaling pathway in the presence of an antagonist - cell viability counter screen (AID 1259379);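 further: MDA-kb2 human breast cancer cells carrying an MMTV luciferase reporter; series mostly up to about 92 µM; nearly all actives have a fitted effect of over 25% in size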
How it was run: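 Cells: MDA-kb2 (MMTV-luc, AR and GR elements), 3,000/well, 5 hr settle. Added: nilutamide 3.0uM final, then compounds (15 conc.). Incubation: 16 hr, 37C, no CO2. Read-out: CellTiter-Fluor, 1 hr, fluorescence.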

[3] = qHTS assay to identify small molecule agonists of the estrogen receptor beta (ER-beta) signaling pathway - cell viability counter screen (AID 1259380); further: nearly all actives have a fitted effect of over 30% in size
How it was run: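 HEK293T ER-beta-UAS-bla; 2% CS-FBS; 6 hr pre-plate, 16 hr cpd at 37C/5% CO2; LiveBLAzer read first, then CellTiter-Glo 30 min RT, luminescence.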

[4] = qHTS assay to identify small molecule antagonists of the estrogen receptor beta (ER-beta) signaling pathway - cell viability counter screen (AID 1259382);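 further: HEK293T cells carrying ER-beta-UAS-bla reporter stimulated with estradiol; series mostly up to about 92 µM; nearly all actives have a fitted effect of over 55% in size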
How it was run: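 Cells: ER-beta-UAS-bla HEK293T, 2,000/well, 2% CS-FBS, 6 hr settle. Cpd + E2 (1nM final), 16 hr, 37C/5% CO2. Bla FRET substrate 2 hr RT, then CellTiter-Glo 30 min RT, luminescence.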

[5] = molecular target: Estrogen receptor (Homo sapiens) (UniProt P03372); assay: qHTS assay to identify small molecule agonists of the estrogen receptor alpha (ER-alpha) signaling pathway in the presence of an antagonist (AID 1259383; calls by dose curve; further: top concentration of the series differs between compounds; nearly all actives have a fitted effect of over 15% in size)
Chain of Estrogen receptor (Homo sapiens) (P03372 whole entry, looked up): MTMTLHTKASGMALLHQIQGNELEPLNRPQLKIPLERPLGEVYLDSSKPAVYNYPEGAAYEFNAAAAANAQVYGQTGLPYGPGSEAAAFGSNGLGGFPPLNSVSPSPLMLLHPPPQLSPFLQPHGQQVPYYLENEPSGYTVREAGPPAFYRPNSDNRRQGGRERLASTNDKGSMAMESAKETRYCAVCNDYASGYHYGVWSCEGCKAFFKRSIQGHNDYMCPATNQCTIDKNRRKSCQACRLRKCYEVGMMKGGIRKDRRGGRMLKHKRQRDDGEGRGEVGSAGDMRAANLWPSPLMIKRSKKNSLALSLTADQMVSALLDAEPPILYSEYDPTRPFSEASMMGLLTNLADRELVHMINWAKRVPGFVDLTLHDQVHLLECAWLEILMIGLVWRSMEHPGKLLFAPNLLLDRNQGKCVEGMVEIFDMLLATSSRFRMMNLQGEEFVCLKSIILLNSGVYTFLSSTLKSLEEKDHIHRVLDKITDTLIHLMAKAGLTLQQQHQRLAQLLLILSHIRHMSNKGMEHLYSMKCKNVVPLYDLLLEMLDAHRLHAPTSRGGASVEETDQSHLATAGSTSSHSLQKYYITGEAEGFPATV
How it was run: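 VM7Luc4E2, endog. ER-alpha + 4×ERE-luc; charcoal-stripped FBS, phenol red-free, 5 d; 24hr plating; +10.0nM ICI-182,780 (final); cpds 15 conc, 22hr, 37C/5% CO2; ONE-Glo luminescence.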

[6] = qHTS assay to identify small molecule agonists of the estrogen receptor alpha (ER-alpha) signaling pathway in the presence of an antagonist - cell viability counter screen (AID 1259386);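 further: series mostly up to about 92 µM; cells exposed to compounds for 22 h at 37 °C before the viability read; nearly all actives have a fitted effect of over 30% in size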
How it was run: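 VM7Luc4E2, stripped-serum pre-culture 5 d; 24hr plating; +ICI-182,780 10.0nM final; cpds 15 conc, 22hr, 37C/5% CO2; CellTiter-Fluor added at 21hr, fluorescence 1hr later.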

[7] = molecular target: Progesterone receptor (Homo sapiens) (UniProt P06401); assay: qHTS assay to identify small molecule antagonists of the progesterone receptor (PR) signaling pathway (AID 1346795; active means well fitted inhibition curve with a large enough effect in the signal ratio in the repeat runs, not every such curve was filed as active; the % refers to the signal ratio)
Chain of Progesterone receptor (Homo sapiens) (P06401 whole entry, looked up): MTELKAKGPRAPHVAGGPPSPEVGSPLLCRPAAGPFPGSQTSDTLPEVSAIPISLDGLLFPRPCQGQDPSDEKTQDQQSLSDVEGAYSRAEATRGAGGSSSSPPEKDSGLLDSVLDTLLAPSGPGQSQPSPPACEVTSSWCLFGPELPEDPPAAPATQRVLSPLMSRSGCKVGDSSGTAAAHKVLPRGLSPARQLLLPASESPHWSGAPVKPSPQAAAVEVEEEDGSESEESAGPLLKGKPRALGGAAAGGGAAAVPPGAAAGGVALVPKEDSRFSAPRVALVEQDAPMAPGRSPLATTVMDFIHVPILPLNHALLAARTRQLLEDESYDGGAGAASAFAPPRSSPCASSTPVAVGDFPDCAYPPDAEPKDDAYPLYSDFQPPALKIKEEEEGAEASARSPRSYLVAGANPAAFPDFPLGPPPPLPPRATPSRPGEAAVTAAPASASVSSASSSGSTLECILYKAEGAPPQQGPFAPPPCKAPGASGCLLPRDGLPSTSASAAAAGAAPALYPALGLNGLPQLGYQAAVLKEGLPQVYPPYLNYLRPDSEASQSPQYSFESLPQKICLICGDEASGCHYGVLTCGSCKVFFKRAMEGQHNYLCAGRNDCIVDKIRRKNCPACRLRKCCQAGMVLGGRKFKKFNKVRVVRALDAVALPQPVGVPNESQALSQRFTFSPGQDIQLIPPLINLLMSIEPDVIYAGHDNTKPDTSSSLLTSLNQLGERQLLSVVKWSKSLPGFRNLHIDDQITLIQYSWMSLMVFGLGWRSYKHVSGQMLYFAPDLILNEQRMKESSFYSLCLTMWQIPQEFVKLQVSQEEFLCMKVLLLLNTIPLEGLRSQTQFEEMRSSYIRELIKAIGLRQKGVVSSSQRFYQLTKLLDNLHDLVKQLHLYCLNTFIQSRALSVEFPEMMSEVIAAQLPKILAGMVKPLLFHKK
How it was run: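 Inhibition of R5020-induced (1 nM final) beta-lactamase reporter signal in PR-UAS-bla HEK293T cells was scored by FRET fluorescence after overnight (16 hr) compound treatment.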

[8] = qHTS assay to identify small molecule antagonists of the progesterone receptor (PR) signaling pathway - cell viability counter screen (AID 1346798); further: series mostly up to about 92 µM; nearly all actives have a fitted effect of over 50% in size
How it was run: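 ATP content as viability readout: CellTiter-Glo luminescence, 30 min room temperature, in PR-UAS-bla HEK293T cells after 16 hr compound/R5020 treatment at 37C and 5% CO2.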

[9] = qHTS assay to identify small molecule agonists of the progesterone receptor (PR) signaling pathway - cell viability counter screen (AID 1346799; calls by dose curve; further: nearly all actives have a fitted effect of over 45% in size)
How it was run: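 Cytotoxicity in PR-bla HEK293T cells: 16 h compound, 37C; CellTiter-Glo added post-FRET read; luminescence after 30 min RT.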

[10] = qHTS assay to identify small molecule antagonists of the TGF-beta/Smad signaling pathway - cell viability counter screen (AID 1346824); further: nearly all actives have a fitted effect of over 50% in size
How it was run: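 Cytotoxicity counter-screen run in the same wells as the beta-lactamase Smad reporter read: CellTiter-Glo luminescence after 30 min at room temperature. HEK 293T SBE-bla cells had 5 hr compound exposure at 37 C with TGF-beta1 (0.25 ng/mL stock).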

[11] = qHTS assay to identify small molecule agonists of the TGF-beta/Smad signaling pathway - cell viability counter screen (AID 1346829); further: top concentration of the series differs between compounds; nearly all actives have a fitted effect of over 45% in size
How it was run: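 Here the cytotoxicity of library compounds is measured in SBE-bla HEK 293T cells treated for 5 hr, using CellTiter-Glo added to wells already read for the beta-lactamase reporter.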

[12] = qHTS assay to identify small molecule agonists of the TGF-beta/Smad signaling pathway (AID 1346859; active means well fitted activation curve with a large enough effect in the signal ratio in the repeat runs, not every such curve was filed as active; the % refers to the signal ratio; further: series mostly up to about 77 µM)
How it was run: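 Stable Smad binding element-beta-lactamase HEK 293T cells; 5 hr compound exposure at 37 C under 5% CO2; 2 hr room-temperature substrate step; fluorescence excited at 405 nm, collected at 460 nm and 530 nm.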

[13] = molecular target: Thyrotropin-releasing hormone receptor (Homo sapiens) (UniProt P34981); assay: qHTS assay to identify small molecule antagonists of the thyrotropin-releasing hormone receptor (TRHR) signaling pathway (AID 1346877; active means well fitted inhibition curve with a large enough effect in the repeat runs, not every such curve was filed as active; further: series mostly up to about 51 µM)
Chain of Thyrotropin-releasing hormone receptor (Homo sapiens) (P34981 whole entry, looked up): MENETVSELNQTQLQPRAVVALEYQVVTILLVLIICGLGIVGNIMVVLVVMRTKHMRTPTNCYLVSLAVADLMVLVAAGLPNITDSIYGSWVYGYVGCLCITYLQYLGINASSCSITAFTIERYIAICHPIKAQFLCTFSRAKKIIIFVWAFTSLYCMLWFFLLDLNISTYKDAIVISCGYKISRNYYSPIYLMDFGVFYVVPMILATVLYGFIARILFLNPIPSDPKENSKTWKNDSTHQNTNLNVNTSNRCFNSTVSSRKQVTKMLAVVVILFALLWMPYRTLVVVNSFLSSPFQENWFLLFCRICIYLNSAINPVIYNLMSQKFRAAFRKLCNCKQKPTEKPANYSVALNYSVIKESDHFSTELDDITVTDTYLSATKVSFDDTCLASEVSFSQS
How it was run: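 Intracellular calcium fluorescence, read kinetically every second over 3 min, reports TRH-evoked signalling in HEK293 cells carrying TRHR. Test compounds were added 5 min ahead of a 1 nM TRH challenge.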

[14] = molecular target: Thyrotropin-releasing hormone receptor (Homo sapiens) (UniProt P34981); assay: qHTS assay to identify small molecule agonists of the thyrotropin-releasing hormone receptor (TRHR) signaling pathway (AID 1346891; calls by dose curve;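 further: HEK293 cells expressing TRHR with calcium dye readout; series mostly up to about 58 µM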)
How it was run: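 In 1536-format, 1500 TRHR-Hek293 cells per well grew 18 h, took up calcium dye for 2 h at 37 °C, received compound, and were read kinetically; 15-point titrations, triplicates.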

[15] = qHTS assay to identify small molecule agonists or antagonists of the thyroid stimulating hormone receptor (TSHR) signaling pathway - wild type cell line counter screen (AID 1259384; calls by dose curve)
How it was run: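 Counter screen in untransfected Hek293: compounds (15-point titration, triplicate) plus phosphodiesterase inhibitor Ro20-1724 added after 18 h plating; 30 min RT. Intracellular cAMP via competitive d2/cryptate immunoassay, 1 h incubation.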

[16] = molecular target: Thyrotropin receptor (Homo sapiens) (UniProt P16473); assay: qHTS assay to identify small molecule antagonists of the thyroid stimulating hormone receptor (TSHR) signaling pathway (AID 1259385; calls by dose curve; further: nearly all actives have a fitted effect of over 20% in size)
Chain of Thyrotropin receptor (Homo sapiens) (P16473 whole entry, looked up): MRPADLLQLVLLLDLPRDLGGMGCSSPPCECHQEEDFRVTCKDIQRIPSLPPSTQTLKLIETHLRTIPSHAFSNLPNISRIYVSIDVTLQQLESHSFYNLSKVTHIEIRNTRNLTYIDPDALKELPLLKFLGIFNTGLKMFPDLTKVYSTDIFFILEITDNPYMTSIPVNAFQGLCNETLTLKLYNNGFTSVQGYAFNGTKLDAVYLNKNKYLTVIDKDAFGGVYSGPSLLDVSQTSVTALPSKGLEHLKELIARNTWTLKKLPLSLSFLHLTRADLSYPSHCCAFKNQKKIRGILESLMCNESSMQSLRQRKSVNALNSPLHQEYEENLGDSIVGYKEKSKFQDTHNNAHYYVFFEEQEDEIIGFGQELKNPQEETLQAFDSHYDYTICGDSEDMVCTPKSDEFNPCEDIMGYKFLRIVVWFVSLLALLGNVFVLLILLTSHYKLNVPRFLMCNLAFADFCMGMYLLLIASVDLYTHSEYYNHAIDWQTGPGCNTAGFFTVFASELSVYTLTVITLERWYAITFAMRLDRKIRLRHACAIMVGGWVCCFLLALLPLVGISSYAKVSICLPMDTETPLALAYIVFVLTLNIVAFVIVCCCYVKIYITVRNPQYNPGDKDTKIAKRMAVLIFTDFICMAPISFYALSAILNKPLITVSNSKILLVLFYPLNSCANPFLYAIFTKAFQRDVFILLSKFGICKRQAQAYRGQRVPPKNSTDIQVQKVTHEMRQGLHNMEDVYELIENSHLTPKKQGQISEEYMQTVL
How it was run: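 Antagonist mode: compound-treated TSHR-expressing HEK293 cells were stimulated with 1.5 ng/mL TSH (final) in presence of Ro20-1724 for 30 min at RT. HTRF cAMP detection after 1 h; each compound tested at 15 concentrations, triplicate.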

[17] = molecular target: Progesterone receptor (Homo sapiens) (UniProt P06401); assay: qHTS assay to identify small molecule agonists of the progesterone receptor (PR) signaling pathway (AID 1346784; calls by dose curve; further: nearly all actives have a fitted effect of over 30% in size)
How it was run: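 Using charcoal-stripped serum (2%) to limit endogenous steroids, PR-UAS-bla HEK 293T cells received compounds for 16 hr at 37C after 6 hr plating; beta-lactamase FRET fluorescence was recorded following 2 hr substrate loading at room temperature.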

[18] = molecular target: Androgen receptor (Homo sapiens) (UniProt P10275); assay: qHTS assay to identify small molecule agonists of the androgen receptor (AR) signaling pathway in the presence of an antagonist (AID 1259381; calls by dose curve; further: nearly all actives have a fitted effect of over 15% in size)
Chain of Androgen receptor (Homo sapiens) (P10275 whole entry, looked up): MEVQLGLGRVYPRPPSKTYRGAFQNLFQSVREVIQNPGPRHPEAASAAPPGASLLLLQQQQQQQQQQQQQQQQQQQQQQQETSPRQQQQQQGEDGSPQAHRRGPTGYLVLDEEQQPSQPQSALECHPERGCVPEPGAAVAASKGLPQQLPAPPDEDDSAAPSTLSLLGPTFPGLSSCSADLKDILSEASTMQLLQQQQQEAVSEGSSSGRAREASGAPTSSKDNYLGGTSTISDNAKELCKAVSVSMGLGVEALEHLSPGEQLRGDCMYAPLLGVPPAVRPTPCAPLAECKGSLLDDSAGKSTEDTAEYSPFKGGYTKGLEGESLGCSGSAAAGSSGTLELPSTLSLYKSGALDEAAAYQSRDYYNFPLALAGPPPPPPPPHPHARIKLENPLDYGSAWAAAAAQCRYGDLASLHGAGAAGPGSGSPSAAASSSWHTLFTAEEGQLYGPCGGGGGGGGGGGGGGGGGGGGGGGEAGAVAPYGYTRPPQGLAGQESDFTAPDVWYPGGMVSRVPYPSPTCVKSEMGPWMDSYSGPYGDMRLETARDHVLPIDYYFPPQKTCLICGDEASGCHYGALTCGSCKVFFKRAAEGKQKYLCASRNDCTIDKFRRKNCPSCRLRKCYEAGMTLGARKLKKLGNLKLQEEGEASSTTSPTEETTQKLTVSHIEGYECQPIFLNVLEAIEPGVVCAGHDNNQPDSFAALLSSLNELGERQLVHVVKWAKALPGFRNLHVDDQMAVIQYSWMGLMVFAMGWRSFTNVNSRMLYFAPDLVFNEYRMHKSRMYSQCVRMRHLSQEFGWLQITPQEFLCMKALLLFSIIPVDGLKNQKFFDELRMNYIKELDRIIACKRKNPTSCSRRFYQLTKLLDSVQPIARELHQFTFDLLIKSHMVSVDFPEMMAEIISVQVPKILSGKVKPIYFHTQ
How it was run: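 MDA-kb2 cells, 3,000/well, rested 5hr at 37C/0% CO2 → nilutamide 3.0uM final or buffer → compounds, 15 conc. → 16hr at 37C → ONE-Glo, 30min RT → luminescence.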

Measured: Potency

CCCCC(=O)O[C@]1(C(=O)CO)CC[C@H]2[C@@H]3CCC4=CC(=O)CC[C@]4(C)[C@H]3[C@@H](O)C[C@@]21C
not listed: [15] | [16] | [17] | [18]
inactive: all other assays above

COc1cc2[nH]c(=O)[nH]c(=O)c2cc1OC
not listed: [14] | [18]
inactive: all other assays above

COC(=O)[C@@H]1CC2=CC(=O)CC[C@]2(C)[C@@]23O[C@@H]2C[C@@]2(C)[C@@H](CC[C@@]24CCC(=O)O4)[C@H]13
not listed: [7] | [15] | [18]
inactive: all other assays above

C[Si]1(C)O[Si](C)(C)O[Si](C)(C)O1
not listed: [5] | [10] | [16]
inactive: all other assays above

N#C[C@@H]1C[C@@H]2C[C@@H]2N1C(=O)[C@@H](N)C12CC3CC(CC(O)(C3)C1)C2
not listed: [13] | [14] | [18]
inactive: all other assays above

O=C(C(=O)c1ccccc1)c1ccccc1
not listed: [5] | [15] | [16] | [17] | [18]
inactive: all other assays above

CC(C)CCCCCCOC(=O)CCCCC(=O)OCCCCCCC(C)C
not listed: [13] | [14] | [16] | [18]
inactive: all other assays above
